This is an account of results in the supplement of paper PMC13380429.

Assay [1] deals with Vero E6 infected with SARS-CoV-2. Kind of assay: morphology score (similarity to uninfected cells); higher = more like uninfected cells. Conditions: 24 h.
For assay [2] the test system is unchanged. As to the kind of experiment: SARS-CoV-2 infection rate relative to infected DMSO; higher = more infection, active = 60 or less. The note with it: 24 h.

On to `OC[C@H]1O[C@@H](c2ccc(F)c(Cc3cc4ccccc4s3)c2)[C@H](O)[C@@H](O)[C@@H]1O` [ipragliflozin-L-proline] (10 µM), for which, in assay [1], the morphology score worked out at 0.0125. In addition, in assay [2], the SARS-CoV-2 infection rate was 110% (inactive).
In assay [1], `O=C1C[C@@]2(C(=O)N1)C(=O)N(Cc1ccc(Br)cc1F)C(=O)c1cccn12` [ranirestat] (10 µM) had a morphology score of 0.148. Further, in assay [2], the SARS-CoV-2 infection rate was 94.5% (inactive).
Regarding `Cc1noc(NS(=O)(=O)c2ccc(N)cc2)c1C` [sulfafurazole] (10 µM), the morphology score in assay [1] is 0.1. In assay [2], the SARS-CoV-2 infection rate is 100% (inactive).
For `C=C[C@@]1(C)CC(=O)[C@]2(O)[C@@]3(C)[C@@H](O)CCC(C)(C)[C@@H]3[C@H](O)[C@H](OC(C)=O)[C@@]2(C)O1` [colforsin] (10 µM) the same measures were 0.455 and 83% (inactive).
In turn, `CCN(CC)CCNC(=O)c1c(C)[nH]c(/C=C2\C(=O)Nc3ccc(F)cc32)c1C` [sunitinib] (0.833333 µM) registered a morphology score in assay [1] of 0.396. Further, the SARS-CoV-2 infection rate in assay [2] is 99% (inactive).
As for `Fc1ccc([C@@H]2CCNC[C@H]2COc2ccc3c(c2)OCO3)cc1` [paroxetine] (10 µM), the morphology score in assay [1] is -0.0761. For the same compound, the SARS-CoV-2 infection rate in assay [2] is 117% (inactive).
As to `N#CN1CCCC1` [pyrrolidine-1-carbonitrile] (10 µM), the morphology score in assay [1] was 0.254. Besides, the SARS-CoV-2 infection rate in assay [2] is 92% (inactive).
For `Cc1cc(Nc2cc(C)c(C#N)c(N[C@@H](C)CCCC(C)(C)O)n2)n[nH]1` (10 µM) the same measures were -0.0857 and 113% (inactive).
With `C[C@@H]1COC(Nc2ccc3ncnc(Nc4ccc(OCc5nccs5)c(Cl)c4)c3c2)=N1` (10 µM), the morphology score in assay [1] was -0.156. In addition, the SARS-CoV-2 infection rate in assay [2] was 97% (inactive).
In assay [1], `CC1(N)CCN(c2cnc(-c3cccc(Cl)c3Cl)c(N)n2)CC1` (0.833333 µM) gave a morphology score of 0.0281. Besides, in assay [2], the SARS-CoV-2 infection rate was 112% (inactive).
